This note sets out measurements from PubChem BioAssay (NCI).

Among the test systems are NCI-H23 lung; NCI-H226 lung; NCI-H322M lung; HOP-62 NSCLC; NCI-H460 lung; HOP-92 NSCLC; NCI-H522 lung; A549/ATCC NSCLC; 786-0 renal; COLO 205 colon; DU-145 prostate; K-562 leukemia; MALME-3M melanoma; MDA-MB-231 breast; RXF 393 renal; SF-268 CNS; SF-295 CNS; SF-539 CNS; UACC-257 melanoma; M14 melanoma.
What all share (assay): NCI-60 one-dose screen, 48 h (100 = growth as untreated, 0 = no growth, -100 = all killed)
Common to all, as to details: 10 µM unless noted

The panel holds about 83,000 compounds, 20% with a hit somewhere; the sample as a whole holds those more often.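 In brief: 96-well plates, 48 h treatment, single concentration, percent growth endpoint.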 Values without a mark were called inactive. Active and inactive are the calls of the source. Rule for the calls: active = growth percent below 10; inactive = the rest.

With `O=C(Nc1cc(C(F)(F)F)cc(C(F)(F)F)c1)Nc1ccc2oc(=O)ccc2c1`, the growth in the assay on NCI-H23 lung is -0.22% (active); in the assay on NCI-H226 lung it was 18.8%; in the assay on NCI-H322M lung it was 13.4%; in the assay on HOP-62 NSCLC, 23.9%; in the assay on NCI-H460 lung, 6.36% (active); in the assay with HOP-92 NSCLC it was -26.2% (active). In addition, the growth was -13.5% (active) in the assay on NCI-H522 lung; 15.2% in the assay with A549/ATCC NSCLC; 10.6% in the assay with 786-0 renal; -12.3% (active) with COLO 205 colon; 18.3% with DU-145 prostate; 13.7% in the assay on K-562 leukemia. Moreover, the growth was -26.4% (active) in the assay on MALME-3M melanoma; -9.24% (active) in the assay with MDA-MB-231 breast; 39.7% in the assay on RXF 393 renal; 21.1% in the assay on SF-268 CNS; 0.342% (active) with SF-295 CNS; 21.4% in the assay on SF-539 CNS. Besides, the growth is 1.17% (active) in the assay on UACC-257 melanoma and 18.1% with M14 melanoma.
As to `CCOC(=O)C1=C(C)NC(C)=C(C(=O)OCc2ccccc2)C1c1cccc(C#N)c1` (stereo not given), the growth was 62.5% in the assay with NCI-H23 lung; 58.4% with NCI-H226 lung; 69% with NCI-H322M lung; 45.6% in the assay on HOP-62 NSCLC; 22.1% with NCI-H460 lung; 50.5% in the assay with HOP-92 NSCLC. Also, the growth in the assay with NCI-H522 lung was 9.38% (active); in the assay with A549/ATCC NSCLC it was 34.1%; in the assay on 786-0 renal, 36.2%; in the assay on COLO 205 colon, 34.5%; in the assay on DU-145 prostate it was 57.2%; in the assay on K-562 leukemia, 16.9%. Besides, the growth is 38% in the assay with MALME-3M melanoma; 52.3% with MDA-MB-231 breast; 44.5% with RXF 393 renal; 57.1% with SF-268 CNS; 15.5% in the assay on SF-295 CNS; 23.1% in the assay with SF-539 CNS. Further, the growth with UACC-257 melanoma was 55.9%; in the assay on M14 melanoma, 14.6%.
In the case of `C#C[C@]1(O)CC[C@H]2[C@@H]3CC=C4c5sc(Nc6ccc(C)cn6)nc5CC[C@]4(C)[C@H]3CC[C@@]21C`, the growth was 1.46% (active) with NCI-H23 lung; 11.5% in the assay on NCI-H226 lung; 25.1% with NCI-H322M lung; 6.21% (active) with HOP-62 NSCLC; 5.32% (active) with NCI-H460 lung; -1.7% (active) in the assay with HOP-92 NSCLC. Also, the growth is -21.5% (active) in the assay on NCI-H522 lung; 16.6% in the assay with A549/ATCC NSCLC; -53.2% (active) in the assay on 786-0 renal; -24.4% (active) in the assay on COLO 205 colon; 27.9% in the assay on DU-145 prostate; -2.56% (active) in the assay on K-562 leukemia. Also, the growth in the assay with MALME-3M melanoma is -31.4% (active); in the assay with MDA-MB-231 breast it was -1.2% (active); in the assay on RXF 393 renal it was -78.6% (active); in the assay with SF-268 CNS it was -7.73% (active); with SF-295 CNS, -70.2% (active); with SF-539 CNS, -66.8% (active). For the same compound, the figures for the growth with UACC-257 melanoma and with M14 melanoma were -42.8% (active) and -48.8% (active), respectively.
Regarding `O=C1/C(=C/C=C/c2ccco2)SC(=S)N1Cc1ccccc1`, the growth is 89.6% with NCI-H23 lung; 95.2% with NCI-H226 lung; 91.8% in the assay with NCI-H322M lung; 105% with HOP-62 NSCLC; 95.2% in the assay on NCI-H460 lung; 87.1% in the assay with HOP-92 NSCLC. For the same compound, the growth is 98.4% in the assay with NCI-H522 lung; 93.7% in the assay with A549/ATCC NSCLC; 101% in the assay on 786-0 renal; 121% with COLO 205 colon; 93.8% with DU-145 prostate; 71.2% with K-562 leukemia. For the same compound, the growth in the assay on MALME-3M melanoma was 87.2%; in the assay with MDA-MB-231 breast, 92.7%; with RXF 393 renal it was 95.3%; in the assay on SF-268 CNS it was 89.7%; in the assay on SF-295 CNS, 97%; with SF-539 CNS it was 101%. The growth with UACC-257 melanoma was 91.6%; with M14 melanoma, 92.1%.
`CCCCN1C(=O)/C(=c2\sc3n(c2=O)C2C(NN=3)N(CC)C(=O)N2CC)c2cc(C)ccc21` (stereo not given): the growth is 95.5% with NCI-H23 lung; 87.3% in the assay with NCI-H226 lung; 88.1% with NCI-H322M lung; 108% with HOP-62 NSCLC; 102% with NCI-H460 lung; 86.5% in the assay on HOP-92 NSCLC. Also, the growth was 88.3% with NCI-H522 lung; 91.4% in the assay with A549/ATCC NSCLC; 94.4% with 786-0 renal; 94% with COLO 205 colon; 98.7% in the assay on DU-145 prostate; 79.8% in the assay on K-562 leukemia. In addition, the growth with MALME-3M melanoma is 89.3%; in the assay on MDA-MB-231 breast, 79.5%; in the assay with RXF 393 renal, 61.2%; in the assay on SF-268 CNS it was 87%; in the assay on SF-295 CNS it was 99.6%; with SF-539 CNS, 67%. Also, the growth with UACC-257 melanoma is 98.7%; in the assay with M14 melanoma, 107%.
As for `CCCCCCNC(=O)Oc1ccc(/C(=C(/C)c2ccc(OC)cc2)c2ccc(OCCN3CCCCCC3)cc2)cc1`, the growth was 20.4% in the assay with NCI-H23 lung; 81% with NCI-H226 lung; 82.1% with NCI-H322M lung; -9.29% (active) with HOP-62 NSCLC; -67.9% (active) with NCI-H460 lung; 63.4% in the assay with HOP-92 NSCLC. Also, the growth in the assay on NCI-H522 lung is 82.4%; in the assay with A549/ATCC NSCLC, 45.7%; in the assay with 786-0 renal it was 24.3%; in the assay on COLO 205 colon, -60.5% (active); in the assay with DU-145 prostate, 47.8%; in the assay with K-562 leukemia, 2.71% (active). The growth with MALME-3M melanoma is -34.9% (active); in the assay with MDA-MB-231 breast, 6.27% (active); with RXF 393 renal, -8.34% (active); in the assay with SF-268 CNS, 60.3%; with SF-295 CNS it was -41.3% (active); in the assay on SF-539 CNS, -59% (active). Moreover, the growth in the assay on UACC-257 melanoma was 9.09% (active); with M14 melanoma, -63.5% (active).
Take `CC[C@]12CC(C(=O)OC)=C3Nc4ccccc4[C@@]34CCN(C14)[C@@H]1c3cc4c(cc3O[C@@H]1[C@H]2O)NC1=C(C(=O)OC)C[C@@]2(CC)C3N(CC[C@@]143)C[C@H]1O[C@H]12` (stereo not given in full): the growth with NCI-H23 lung was 10.2%; with NCI-H226 lung it was 18.9%; in the assay on NCI-H322M lung it was 28.8%; in the assay on HOP-62 NSCLC, 29%; with NCI-H460 lung, 15.3%; in the assay with HOP-92 NSCLC, -2.19% (active). Moreover, the growth in the assay with NCI-H522 lung is 1.97% (active); in the assay with A549/ATCC NSCLC it was 21.9%; in the assay with 786-0 renal, 23.2%; in the assay on COLO 205 colon, -1.32% (active); with DU-145 prostate, 41.9%; in the assay on K-562 leukemia, 6.04% (active). Further, the growth in the assay on MALME-3M melanoma is 5.67% (active); in the assay on MDA-MB-231 breast, 22.2%; with RXF 393 renal it was -17.9% (active); in the assay with SF-268 CNS it was 29.4%; in the assay with SF-295 CNS, 9.12% (active); in the assay with SF-539 CNS, 15.5%. In addition, the growth with UACC-257 melanoma is 24.8%; in the assay with M14 melanoma, 17.6%.
